In PubChem BioAssay (NCATS):
Records with an inconclusive call do not appear. Values without a mark were called inactive. Calls of active or inactive are those of the source. Calls follow the shape of the dose curve; as a rule, active = well fitted inhibition curve with a large enough effect; inconclusive = small, poorly fitted or top-dose-only effect; inactive = flat fitted curve, though single readings scatter.

Molecular target: Glutathione peroxidase 1 (Homo sapiens) (UniProt P07203)
Experiment: Primary qHTS Assay for Inhibitors of Recombinant Selenoprotein Glutathione Peroxidase 1 (GPX1) (AID 1845191); also: nearly all actives have a fitted effect of over 65% in size
Settings: recombinant GPX1, GR-coupled NADPH fluorescence, 15 min; series mostly up to 48.8 µM; activity, negative = inhibition: at the top concentration
Summary of the method: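 Recombinant GPX1 (10 nM final) was preincubated with compound for 30 min at room temperature, then reacted with 1 mM GSH, 0.5 mM CHP, 0.5 mM NADPH and 100 nM glutathione reductase; NADPH fluorescence (340/450 nm) was read at 0 and 15 min.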
% is scaled to controls: 0 for no effect and ±100 for the full control effect; potency is read from the fitted curve at half-maximal effect.

Glutathione peroxidase 1 (Homo sapiens), sequence (P07203 whole entry, looked up): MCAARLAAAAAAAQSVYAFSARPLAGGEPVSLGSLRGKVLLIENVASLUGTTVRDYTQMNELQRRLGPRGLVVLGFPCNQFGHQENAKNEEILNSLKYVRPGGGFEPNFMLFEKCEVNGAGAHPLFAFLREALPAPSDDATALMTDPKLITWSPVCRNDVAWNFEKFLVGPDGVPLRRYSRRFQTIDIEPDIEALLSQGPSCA

Row | SMILES | activity, negative = inhibition | outcome | Potency
1 | CC(C)C(=O)OCC(=O)[C@@]12OC(C3CCCCC3)O[C@@H]1C[C@H]1[C@@H]3CCC4=CC(=O)C=C[C@]4(C)[C@H]3[C@@H](O)C[C@@]12C (stereo not given in full) | 2.12% | – | –
2 | CC(C)C[C@H](NC(=O)[C@@H](Cc1c[nH]c2ccccc12)NC(=O)[C@H](Cc1ccc(O)cc1)NC(=O)[C@H](CO)NC(=O)[C@H](Cc1c[nH]c2ccccc12)NC(=O)[C@H](Cc1cnc[nH]1)NC(=O)[C@@H]1CCC(=O)N1)C(=O)N[C@@H](CCCN=C(N)N)C(=O)N1CCC[C@H]1C(=O)NCC(N)=O | – | inactive [at 27.7 µM] | –
3 | COCC1=C(C(=O)OC(C)OC(=O)OC(C)C)N2C(=O)[C@@H](NC(=O)/C(=N/OC)c3csc(N)n3)[C@H]2SC1 (stereo not given in full) | – | – | 9.04 µM (active)
4 | COc1cc2c(c(OC)c1OC)-c1c(cc3c(c1OC)OCO3)C[C@H](C)[C@@](C)(O)C2 | 2.05% | – | –
5 | NC(=O)C1CCCN1C(=O)C(Cc1cnc[nH]1)NC(=O)C1CCC(=O)N1 (stereo not given) | -10.5% | – | –
6 | CCCCCCCCCCCCCCCC(=O)OCC(=O)[C@@]1(O)[C@H](C)C[C@H]2[C@@H]3CCC4=CC(=O)C=C[C@]4(C)[C@@]3(F)[C@@H](O)C[C@@]21C | -29.2% | – | –
7 | O=C(O)C(O)C(O)C(=O)O (stereo not given) | -11.9% | – | –
8 | CCCCC[C@H](O)/C=C/[C@@H]1[C@@H](C/C=C/CCCC(=O)O)[C@@H](O)C[C@H]1O | -21.9% | – | –
9 | O=C(OC1C[C@@H]2CC3C[C@@H](C1)N2CC3=O)c1c[nH]c2ccccc12 (stereo not given in full) | -13.3% | – | –
10 | COc1ccc(CC(C)(C)NC[C@H](O)c2cc(O)cc3c2OCC(=O)N3)cc1 | 4.45% | – | –
11 | O[C@@H]1[C@@H](O)[C@@H](O)OC[C@@H]1O | – | inactive [at 150 µM] | –
12 | CCCCCCCCCC(=O)OCCN1CCN(CCCN2c3ccccc3Sc3ccc(C(F)(F)F)cc32)CC1 | – | inactive | –
13 | OC(CCN1CCCCC1)(c1ccccc1)C1CCCC1 (stereo not given) | – | inactive | –
14 | O=C(O)C[C@@H]1CC[C@H](NC(=O)Cc2cccs2)B(O)O1 | -1.51% | – | –
15 | CCN1CCC(=C2c3ccccc3CCc3ccccc32)C1C (stereo not given) | -13.9% | – | –
16 | C[N+](C)(C)C1CCC(CC2CCC([N+](C)(C)C)CC2)CC1 (stereo not given) | – | inactive | –
17 | CO[C@@H]1[C@@H](O[C@@H]2O[C@H](C)[C@@H](O[C@H]3C[C@@](C)(O)[C@H](O)[C@H](C)O3)[C@H](N(C)C)[C@H]2O)[C@@H](CC=O)C[C@@H](C)[C@@H](O[C@H]2CC[C@H](N(C)C)[C@@H](C)O2)/C=C/C=C/C[C@H](C)OC(=O)C[C@H]1O | -14% | – | –
18 | CCC(CN)CC(C)CNCC(O)CNCC(CC)CC(CC)CN (stereo not given) | – | inactive | –
19 | OC[C@H]1O[C@H](O)[C@H](O)[C@@H](O)[C@@H]1O | -10.6% | – | –
20 | CCC1OC(=O)C(C)C(OC2CC(C)(OC)C(O)C(C)O2)C(C)C(OC2OC(C)CC(N(C)C)C2O)C(C)(O)CC(C)C2NC(COCCOC)OC(C2C)C1(C)O (stereo not given) | – | inactive | –

Row | SMILES | activity, negative = inhibition | outcome | Potency
21 | CNCC(=O)OCc1cccnc1N(C)C(=O)OC(C)[n+]1cnn(C[C@](O)(c2cc(F)ccc2F)[C@@H](C)c2nc(-c3ccc(C#N)cc3)cs2)c1 (stereo not given in full) | -23.9% | – | –
22 | CC(=O)OC1CCC2(C)C(=CCC3C2CCC2(C)C(c4cccnc4)=CCC32)C1 (stereo not given) | -3.32% | – | –
23 | Cc1ccc(S(=O)(=O)O)cc1 | – | inactive | –
24 | OCC1OC(c2ccc(Cl)c(Cc3ccc(OC4CCOC4)cc3)c2)C(O)C(O)C1O (stereo not given) | – | inactive | –
25 | Cc1cc(O)ccc1C(C)(C)C | 0.436% | – | –
26 | CC(C=CC1=C(C)CCCC1(C)C)=CC=CC(C)=CC(=O)Oc1c(C)c(C)c2c(c1C)CC[C@@](C)(CCC[C@H](C)CCC[C@H](C)CCCC(C)C)O2 | – | inactive [at 4.49 µM] | –
27 | CCC[C@@H]1C[C@@H](C(=O)N[C@@H](C2O[C@H](SC)[C@H](O)[C@@H](O)[C@H]2O)[C@H](C)Cl)N(C)C1 (stereo not given in full) | -18.6% | – | –
28 | CCCC1CC(C(=O)NC(C(C)Cl)C2OC(SC)C(OP(=O)(O)O)C(O)C2O)N(C)C1 (stereo not given) | 1.35% [at 27.7 µM] | – | –
29 | CCCCCC(O)/C=C/[C@@H]1C(CCCCCCC(=O)O)C(=O)C[C@@H]1O (stereo not given in full) | – | inactive | –
30 | Cc1oc(=O)oc1COC(=O)N1CC[C@@H](N2CC/C(=C\C3=C(C(=O)O)N4C(=O)[C@@H](NC(=O)/C(=N/O)c5nsc(N)n5)[C@H]4SC3)C2=O)C1 | – | – | 7.18 µM (active)
31 | CCCCCCCCCCCCCCCCCCCCCCCCCCCCO | – | inactive [at 0.4 µM] | –
32 | O=C(O)[C@H]1OC(O)[C@H](O)[C@@H](O)[C@@H]1O (stereo not given in full) | 3.97% | – | –
33 | CC(C)OC(=O)CCC/C=C\C[C@@H]1[C@@H](CC[C@@H](O)CCc2ccccc2)[C@H](O)C[C@@H]1O | – | inactive [at 9.52 µM] | –
34 | O=C(O)CSc1nnc(Br)n1-c1ccc(C2CC2)c2ccccc12 | – | inactive | –
35 | CC(=O)OC1CC(OC2C(O)CC(OC3C(O)CC(OC4CCC5(C)C(CCC6C5CCC5(C)C(C7=CC(=O)OC7)CCC65O)C4)OC3C)OC2C)OC(C)C1O (stereo not given) | -8.69% | – | –
36 | CCCC(=O)Nc1ncnc2c1ncn2C1O[C@@H]2COP(=O)(O)O[C@H]2[C@H]1OC(=O)CCC (stereo not given in full) | -15.1% | – | –
37 | OB1OCc2cc(F)ccc21 | 1.57% | – | –
38 | Cc1cc2nc3c(=O)[nH]c(=O)nc-3n(C[C@H](O)[C@H](O)[C@H](O)COP(=O)(O)OP(=O)(O)OC[C@H]3O[C@@H](n4cnc5c(N)ncnc54)[C@H](O)[C@H]3O)c2cc1C | – | inactive [at 27.7 µM] | –
39 | O=c1c2c(c1=O)N(CCP(=O)(O)O)CCCN2 | – | inactive [at 98.3 µM] | –
40 | O=C(O)[C@@H]1C(=CCO)O[C@@H]2CC(=O)N12 | -23.9% [at 27.7 µM] | – | –
